# From PubChem
# Dicer processing = inhibitors of Dicer pre-microRNA processing, primary screen, biochemical, cat-ELCCA, chemiluminescence | cat-ELCCA pre-miR-21 Dicer processing; active compounds read high | z-score at 25 µM | 47,000 compounds, 6% hits | Endoribonuclease Dicer (Homo sapiens), Q9UPY3; in the data active means z-score above about 3, passing the limit was not always enough;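 further: plate controls were vehicle for no effect and no enzyme for full effect; higher signal means more uncleaved substrate so more Dicer inhibition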
# Active calls of the source: *. Only a selection was taken, and hits are over-represented in it overall.
SMILES,Dicer processing
CN1CC=C(/C=C/c2ccccc2)CC1,3.8*
Cn1c2c(c(=O)[nH]c1=O)C(c1ccsc1)C1=C(N2)c2ccccc2C1=O (configuration not stated),-2.93
c1ccc(-c2cnc(-c3ccccc3)o2)cc1,0.19
Cc1ccc(NC(=S)Nc2ccc(C)c(C)c2)cc1C,-0.26
CC1CCc2c(sc3nnn(CC(=O)Nc4ccc(Cl)cc4)c(=O)c23)C1 (configuration not stated),3.58*
CCOC(=O)C1=C(N)Oc2ccc3ccccc3c2C1c1cccc(O)c1 (configuration not stated),3.53*
O=C(COc1cccc(Br)c1)Nc1nc2ccccc2s1,0.96
O=C1NC(c2ccc(Cl)cc2)Nc2ccccc21 (configuration not stated),-0.49
COc1cc(C2C(C(=O)OC(C)C)=C(C)NC3=C2C(=O)CC(c2ccccc2)C3)ccc1O (configuration not stated),2.8
O=C(NCCCN1CCN(Cc2ccccc2)CC1)c1cn2cc(C(F)(F)F)cc(Cl)c2n1,-1.34
COC(=O)CCCCCCCC(=O)Nc1cc(C)on1,-0.52
O=c1cc(-c2ccccc2)nc2nc[nH]n12,1.06
Cn1ccnc1SCC(=O)N1CCCC1,4.45*
Cn1c2c(c(=O)n(C)c1=O)C(c1ccsc1)C1=C(N2)c2ccccc2C1=O (configuration not stated),7.8*
COc1ccc(N2CC34C=CC(O3)C(C(=O)OCc3ccccc3)C4C2=O)cc1 (configuration not stated),0.16
Cc1nnc(N2C(=O)C(=O)/C(=C(/O)c3ccccc3)C2c2ccccc2)s1 (configuration not stated),1.52
CCN(CC)c1ccc(Nc2nc(-c3cccnc3)cs2)cc1,0.14
O=C1CSc2ccccc2N1Cc1n[nH]c(=S)n1Cc1ccccc1,-0.05
CC(=O)N1N=C(c2cc(C)ccc2[N+](=O)[O-])OC1c1ccc(N(C)C)cc1 (configuration not stated),-2.78
COc1cccc(=O)c2c(C)n(CC(=O)c3ccccc3)c(C)c12,3.25*
CC(=O)Oc1ccc2c(C)cc(=O)oc2c1,-0.41
CCOC(=O)c1c(CN(C)C)n(C)c2cc(Br)c(O)c(CN(C)C)c12,1.91
O=C(Cn1c2ccccc2n2nc(-c3ccco3)nc12)c1ccc(Br)cc1,-1.19
NC(=S)Nc1ccccc1C(F)(F)F,-0.1
COc1cc(-n2cccc2)cc(C(F)(F)F)c1,0.65
SMILES,Dicer processing
CS(=O)(=O)c1ccc2ccn(O)c2c1,-3.51
Cc1ccnc(SCn2c(=S)sc3ccccc32)n1,-3.74
COc1cc(C2Nc3ccccc3NC3=C2C(=O)CC(c2ccccc2)C3)cc(Br)c1O (configuration not stated),4.89*
CCOc1cc(C)c(Cl)cc1S(=O)(=O)n1ccnc1C(C)C,1.6
COc1ccccc1N1CCN(C(=O)C(C)Nc2ccccn2)CC1 (configuration not stated),-0.48
CCOC(=O)c1ccc(Oc2nc(NC)nc(SC)n2)cc1,5.61*
Cc1ccc(S(=O)(=O)N2CCN(C(=O)CSc3nc(C)cc(=O)[nH]3)C2)cc1,-0.87
COC(=O)C1C2C=CC3(CN(C4CCCCC4)C(=O)C13)O2 (configuration not stated),0.74
Cc1ccc2nc(Cc3ccc4nc(N)sc4c3)[nH]c2c1,-2.39
Cn1c(=O)c2c(nc(NCCc3ccccc3)n2Cc2ccccc2F)n(C)c1=O,-0.97
CCCCN1Cc2c(n(Cc3ccccc3)c3cc(-c4ccccc4)nn3c2=O)C1=O,-0.1
C=CCOc1ccc(C2/C(=C(\O)c3ccc(F)cc3)C(=O)C(=O)N2c2nnc(C)s2)cc1 (configuration not stated),1.28
Fc1ccc(NC(=S)Nc2ccc(F)cc2F)c(F)c1,1.35
COc1ccccc1NC(=O)Nc1nnc(COc2ccccc2F)s1,4.8*
O=c1[nH]c2ccccc2c(O)c1[N+](=O)[O-],1.03
O=C(OCc1ccccc1)c1cnc(NNS(=O)(=O)c2ccc(Cl)cc2)nc1C(F)(F)F,-0.62
COc1ccc(S(=O)(=O)N2CCCN(S(=O)(=O)c3ccc(OC)cc3)CC2)cc1,-0.5
Nc1ccc(N(c2ccccc2)c2ccc(N)cc2)cc1,-0.2
Cc1nc(C(F)(F)F)ccc1NC(=O)c1ccc(C(F)(F)F)nc1C,-1.16
O=C(Nc1ccc2c(c1)OCCO2)C1Cc2ccccc2N1C(=O)OCc1ccccc1 (configuration not stated),0.03
CCOC(=O)C1=C(C)NC2=C(C(=O)CC(c3ccc(OC)cc3)C2)C1c1ccc(O)c(OCC)c1 (configuration not stated),1.78
COc1cc(C2Nc3ccccc3-c3nnc(SC)nc3O2)ccc1O (configuration not stated),26.6
CCCCCOC(=O)C1=C(C)NC2=C(C(=O)CCC2)C1c1ccccc1OCCC (configuration not stated),0.33
CCOC(=O)C(O)(NC(=O)c1cccc(C(F)(F)F)c1)C(F)(F)F (configuration not stated),-1.49
O=C(Nc1c(Br)cc(Br)cc1C(=O)Nc1ccccc1Cl)c1cccs1,-0.43
SMILES,Dicer processing
O=C(NCc1ccco1)C1CCN(S(=O)(=O)c2ccc(Br)cc2)CC1,0.18
NC(=O)c1cc(Cl)ccc1I,0.62
O=C(Nc1ccncc1)C1c2ccccc2Oc2ccccc21,-1.06
COc1cccc(NC(=O)NCCN2CCN=C2C)c1,-0.02
O=C1CC(c2ccc(Cl)cc2)Sc2nc(-c3ccccc3)nn21 (configuration not stated),4.12*
O=C(O)Cn1c2ccccc2c2nc3ccccc3nc21,-1.6
ONC=Nc1cc(Cl)c(-n2cccc2)cc1Cl,-0.78
Cn1c(=O)c2[nH]c(-c3ccccn3)nc2n(C)c1=O,1.97
CSc1cc(-c2ccc(Cl)cc2)nc(-c2ccco2)c1,-1.19
COC(=O)/C=C(\O/N=C(\N)c1ccc(Cl)cc1)C(=O)OC,0.28
N=C(N)SCc1cccc(Cl)c1,1.32
CCOC(=O)c1c(C)oc(-c2ccc(Cl)cc2)c1S(=O)(=O)Nc1ccc(C(C)(C)C)cc1,-0.53
O=C1C2C3c4ccccc4C(CO)(c4ccccc43)C2C(=O)N1c1ccccc1Cl (configuration not stated),0.88
Cc1cc(Cl)cc(Cl)c1CNC(=O)C(C)C,1.05
CCOC(=O)c1ccc2c(=O)c(C(=O)OCC)c[nH]c2c1,-1.14
COc1ccccc1OCCSc1nnc2[nH]c(=O)cc(N)n12,1.95
Nc1cc(=O)[nH]c2nnc(SCc3ccccc3Cl)n12,2.51
CC(C)c1ccc(NC(=O)COc2ncnc3cc(Cl)ccc23)cc1,0.07
Cc1ccc(-c2noc(COc3ccc(Cl)cc3C)n2)cc1,5.74*
Cn1c(=O)c2c(nc(NCc3ccc4c(c3)OCO4)n2Cc2cccc(F)c2)n(C)c1=O,1.44
COC(=O)c1cc(=O)nc2n1C1O[C@H](CO)C(O)[C@H]1O2 (some centres not stated),-0.36
O=C(CSc1nc2ccccc2nc1N1CCCCC1)NCC1CCCO1 (configuration not stated),3.11*
